In PubChem BioAssay (NCI):
This is part of a sample that, as a whole, favours compounds with a hit. Of some 83,000 tested, about 20% had one in any assay.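 How to read the values: 0–100, growth inhibition (40 = 60% inhibited); 0, no net growth; -100 to 0, cell death (-40 = 40% of starting cells died; -100 = all dead).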 Values without a mark were called inactive. Activity calls are given as the source filed them. Rule for the calls: active = growth percent below 10; inactive = the rest.

These compounds were tested on HL-60(TB) leukemia (assay: NCI-60 one-dose screen, 48 h (100 = growth as untreated, 0 = no growth, -100 = all killed)). Conditions: 10 µM unless noted.

SMILES | growth
Fc1ccc(/C=C/[C@@H]2C[C@@H](F)CCO2)cc1 | 56.1%
COc1cc2cc(Oc3ccc(NC(=O)Nc4cccc(C(F)(F)F)c4)cc3)c(C)nc2cc1OC | -24.8% (active)
O=C1Nc2ccccc2/C1=C/c1cccn1CCCCCCn1c2ccccc2c(=O)c2ccccc21 | 54.5%
COc1cc(NC(C)CCCNC(=O)CCC(=O)NCCCNCCCCCCCCNCCCNC(=O)CCC(=O)NCCCC(C)Nc2cc(OC)cc3cccnc23)c2ncccc2c1 (stereo not given) | 56.5%
N#Cc1c(-c2ccc(F)cc2)c(C#N)c2c(C#N)c(N)nn2c1N | 99.7%
Cc1ccc(OCCOCCOCCOCCOc2ccc(C)n(O)c2=S)c(=S)n1O | -7.44% (active)
CO[C@H]1/C=C/O[C@@]2(C)Oc3c(C)c(O)c4c(O)c(c(/C=N/N5C(C)CN(Cc6ccc(C#N)cc6)CC5C)c(O)c4c3C2=O)NC(=O)/C(C)=C\C=C\[C@H](C)[C@H](O)[C@@H](C)[C@@H](O)[C@@H](C)[C@H](OC(C)=O)[C@@H]1C (stereo not given in full) | -37% (active)
C=C(C)[C@@H]1CC[C@]2(C(=O)N3CCOCC3)CC[C@]3(C)[C@H](CC[C@@H]4[C@@]5(C)C/C(=C/c6ccncc6)C(=O)C(C)(C)[C@@H]5CC[C@]43C)[C@@H]12 | 26.2%
CN(C)c1ccc2c(c1)OC(N)=C(C#N)C2c1ccc2c(c1)CCCN2C (stereo not given) | 5.46% (active)
CCCCCCC/C=N/NC(=O)c1ccc(-n2cc(-c3ccccc3)nn2)cc1 | 95.2%
C=CC(=O)Nc1cccc(-c2nc(SC)nc(NCCN3CCOCC3)c2C#N)c1 | 94.9%
Cc1cc(Cl)ccc1Nc1nc(C(F)(F)F)ccc1C(=O)N/N=C/c1cccc(O)c1 | 4.08% (active)
COc1cc2c(cc1OCCCN1CCN(CCCOc3cc4c(cc3OC)C(=O)N3CCC[C@H]3C=N4)CC1)C=CC(C)(C)O2 | 10.2%
CC[n+]1ccc(Nc2ccc(NC(=O)c3ccc(Nc4cc[n+](CC)c5ccc([N+](=O)[O-])cc45)cc3)cc2)cc1 | 66.9%
CCOC(=O)c1c(C)nc2c(c1N)/C(=C/c1ccc[nH]1)C(=O)N2Cc1ccc(C(F)(F)F)cc1 | 96.7%
CNCc1cccc2c1OCCOCCOCCN(C)S(=O)(=O)c1ccc(cc1)-c1cnc(N)c(n1)C(=O)N2 | -37% (active)
CCOC(=O)c1cnn(-c2ccc(S(N)(=O)=O)cc2)c1N | 92.9%
O=C1Nc2cc(-c3ccc(NC(=O)C4CC4)cc3)ccc2/C1=C/c1ccc[nH]1 | 100%

SMILES | growth
C#CCNC(=O)CC[C@]1(C)[C@H]2CC[C@@H]3[C@@H]([C@@](C)(O)CCC=C(C)C)CC[C@@]3(C)[C@]2(C)CC[C@H]1C(=C)C | -41% [100 µM] (active)
O=C1/C(=C\c2cccn2C(=O)c2ccccc2)c2ccccc2N1c1c(Cl)cccc1Cl | 9.37% (active)
Cc1ccc(CC#N)cc1C | 116%
CCCCC1CCCC12NC(=O)NC2=O (stereo not given) | 84.6%
N=C(N)c1ccc(-c2ccc(-c3ccc(F)cc3)s2)s1 | -57.6% (active)
CCN(CC)CCCNc1c2ccc(Cl)cc2nc2ccc(OC)cc12 | -50.3% (active)
COc1cc2nc(Cl)nc(Nc3cccc(C(=O)/C=C/c4ccc(F)cc4)c3)c2cc1OC | 62.1%
O=C(CN1CCN(c2ccc(Cl)cc2)CC1)N1CCN(c2nnc(-c3ccccc3)c(-c3ccccc3)n2)CC1 | -50.1% (active)
O=S(=O)(Nc1ccc(F)cc1)c1ccc(-c2cnc(C3CC3)o2)cc1 | -28.1% (active)
CC(=O)Nc1c(C(=O)Nc2ccccc2)sc2nc3c(cc12)C(OC(C)=O)CCC3 (stereo not given) | 18.6%
COc1cc(/C=N/NC(=O)c2ccccc2Nc2ccnc(C(F)(F)F)c2)ccc1O | 14%
O=[N+]([O-])c1cnc(Sc2ccncn2)s1 | -20.2% (active)
FC(F)(F)c1cccc(Nc2nc(-c3ccccc3)nc3ncccc23)c1 | -57.8% (active)
C#CCCCCCCC[C@@H]1OC(=O)[C@H]([C@@H](C)CC)NC(=O)[C@H]([C@@H](C)CC)NC(=O)CC(=O)[C@@H]1C | 103%
CC(=O)OC(C(=O)O)c1ccccc1 (stereo not given) | 3.72% (active)
O=C(CC1(O)C(=O)Nc2ccc(Br)cc21)c1ccc(Cl)cc1 (stereo not given) | 80.1%
CCOc1ccc(NC(=O)Nc2cc(C(C)C)ccc2C)cc1 | 95.2%
